Assay results: publication PMC4552634, “A New Set of Chemical Starting Points with Plasmodium falciparum Transmission-Blocking Potential for Antimalarial Drug Discovery” (PLoS ONE, 2015)
Hit rate of the full screen: of about 13,000 compounds, about 3,200 (25%) showed an effect of 50% or more. Some of the results follow.

tested on: P. falciparum stage V gametocytes; set-up: BacTiter-Glo ATP luminescence viability of purified stage V gametocytes in 384-well plates, per cent inhibition versus DMSO; details: 48 h, 5 µM; inhibitor

Compound | % Inhibition [%]
CCCCCN1CCC(NS(=O)(=O)c2ccc(C(=O)Nc3cccc(C(F)(F)F)c3)cc2)C1 (centres unmarked) [TCMDC-132771] | 83.46
CCCCCCCNc1cc(C)nc2ccc(OC)cc12.Cl [TCMDC-137622] | 19.17
CN1CCCC1CCCOC(=O)c1ccc(N)cc1 (centres unmarked) [TCMDC-131643] | -5.047
O=C(Nc1cccc(-c2nn3ccccc3c2-c2ccnc(Nc3ccc(Cc4ccncc4)cc3)n2)c1)c1c(F)cccc1F [TCMDC-135845] | -48.11
Cc1cc(NC(=O)Nc2ccc3sccc3c2)c2ccccc2n1 [TCMDC-138970] | 36.17
O=C(Cc1cccc(OCCCN(Cc2cccc(C(F)(F)F)c2Cl)CC(c2ccccc2)c2ccccc2)c1)NCc1ccco1 [TCMDC-141563] | 90.42
O=C(Nc1ccc(-c2ccccc2)cc1)Nc1cccc(OCCN2CCCC2)c1 [TCMDC-139541] | -48.88
Oc1ccc2ccccc2c1C=NNc1nc(Nc2ccccc2)nc(N2CCOCC2)n1 [TCMDC-123839] | -12.77
CO/C(=C\C=C\c1cc2cc(Cl)c(Cl)cc2[nH]1)C(=O)NCCCN1CCN(c2cccc(OC)c2)CC1 [TCMDC-139161] | -21.84
CC(C)n1c(C2CCN(CC3CCN(C(=O)/C=C/c4ccc(Cl)c(Cl)c4)CC3)CC2)nc2ccccc21 [TCMDC-140212] | -15.48
CC(=O)Nc1ccc2[nH]cc(C3CCN(CC4CCN(C(=O)/C=C/c5ccc(Cl)c(Cl)c5)CC4)CC3)c2c1 [TCMDC-139853] | 21.75
Oc1ccc2[nH]c(-c3ccc(OC(F)(F)F)cc3)nc2c1CNC1CCCC1 [TCMDC-136530] | -82.26
Cc1cc(CNC(=O)c2ccc(-c3ccc(-c4nc5cc(C(F)(F)F)ccc5[nH]4)s3)cc2)on1 [TCMDC-132481] | -11.54
COc1cc2c(cc1OC)CN(CCCCc1ccc(NC(=O)c3cc(Cl)cc(Cl)c3)cc1)CC2 [TCMDC-138174] | -15.17
CCN(CC)C(=O)C1CCCN(C(=O)Nc2cc(C(F)(F)F)cc(C(F)(F)F)c2)C1 (stereo not drawn) [TCMDC-124042] | -75.6
Cc1ccc(-n2c(C)cc(C(=O)CN3C(=O)NC(Cc4ccccc4)C3=O)c2C)cc1 (centres unmarked) [TCMDC-123563] | -21.41
COc1ccc(-c2nc3c(N)nc(N)nc3nc2C(C)C)cc1 [TCMDC-132109] | -10.94
Cc1cc(-c2cccc(CNC3CCN(C)CC3)c2)ccc1S(=O)(=O)NCc1ccccc1 [TCMDC-132379] | 41.73

Compound | % Inhibition [%]
COc1ccc2nccc(N3CCC(SCCNCc4ccc5c(n4)NC(=O)CS5)C3)c2n1 (centres unmarked) [TCMDC-134285] | -20.26
N#Cc1ccc(-c2ccc(C(=O)NCC3CCN(CCN4CCC(c5ccc6c(c5OCC(N)=O)CCCC6)CC4)CC3)cc2)cc1 [TCMDC-134563] | 103.8
CCC(C)CN1CCCN(c2ccc(NC(=O)c3cccs3)cc2)CC1 (centres unmarked) [TCMDC-134998] | 9.826
Cc1cccc(CC2CC(=O)N(c3ccc([N+](=O)[O-])cc3)C2=O)c1 (stereo not drawn) [TCMDC-125732] | -3.627
CCCCCn1c(Sc2ccc(C#N)c([N+](=O)[O-])c2)nnc1-c1cccc(Cl)c1 [TCMDC-135593] | -8.18
COc1cc2nc(N3CCC(CNC(=O)c4ccc(-c5ccc(-c6noc(C)n6)cc5)cc4)CC3)nc(N)c2cc1OC [TCMDC-138754] | 115
Cc1ccc(CNC(=O)[C@H](CCCN)Nc2cc(C)nc(NCC3CCCCC3)n2)cc1 [TCMDC-134923] | 95.63
CCc1c(C)nc(-n2nc(C)cc2NC(=O)c2ccc(OC)cc2OC)[nH]c1=O [TCMDC-124937] | 1.355
O=C1Nc2cccc3c2C1(CCCCN1CCC(c2c[nH]c4cc(C(F)(F)F)ccc24)CC1)CCC3 (centres unmarked) [TCMDC-140465] | 121.5
CC(C)CNc1c2c(nc3cnn(-c4c5c(nc6cn[nH]c46)CCCC5)c13)CCCC2 [TCMDC-131555] | -4.273
O=C(/C=C/c1ccc(Cl)c(Cl)c1)NCCCCCN1CCC(CCNC(=O)C2(c3ccc(Cl)cc3)CC2)CC1 [TCMDC-140000] | 67.34
Oc1ccc2nc(NCCCc3ccccc3)nc(NCCCc3ccccc3)c2c1 [TCMDC-138382] | 90.22
O=C(Nc1cccc(-c2nn3ncccc3c2-c2ccnc(Nc3ccccc3)n2)c1)c1c(F)cccc1F [TCMDC-134631] | -2.939
COc1ccc2nc3cc(Cl)ccc3c(Nc3ccc(O)c(CN4CC5CCC(CC5)C4)c3)c2c1.Cl [TCMDC-142013] | -78.53
N#Cc1cccc(Nc2nccc(NCC(O)c3ccc(C(F)(F)F)cc3)n2)c1 (stereo not drawn) [TCMDC-136590] | 5.433
Nc1nccc2ccc(-c3ccc(Oc4ccccc4)cc3)cc12 [TCMDC-133432] | 19.11
Cc1ccc(CNC(=O)[C@H](CC(C)C)Nc2cc(C)nc(NCc3ccccc3C)n2)cc1 [TCMDC-134910] | -39.78
